# Reference: PubChem BioAssay (NCATS)
# Several values for one entry are separate records, joined by “and”; a condition that tells them apart may be missing. Equal entries are not always repeated. Values without a mark were called inactive. Records with an inconclusive call do not appear. Where a call stands in place of a potency, no number is given. Activity calls are given as the source filed them. Unless noted, the call rests on the fitted dose curve; in most records, active means well fitted curve in the direction sought with a large enough effect; inconclusive means small, poorly fitted or top-dose-only effect, or another doubt; inactive means no such curve, though single readings can be large; an effect the other way counts as inactive or inconclusive.
# Tests used:
# [1] = qHTS for Activators of Parkin Expression: LOPAC Validation Assay (NLuc Reporter) (AID 720572); details: Parkin promoter NanoLuc reporter cells, luminescence; series mostly up to 46.1 µM
# In short: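 NLuc signal, read 10 min after reagent and following a prior FLuc read, is normalized to DMSO (0) and positive controls (100%). Cells: neuronal Parkin-promoter coincidence reporter line; compounds tested 7-point, 24 h, 37 C, 5% CO2.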
# [2] = qHTS for Activators of Parkin Expression: LOPAC Validation Assay (FLuc Reporter) (AID 720573); details: Cell line, PRKN promoter firefly luciferase reporter, vehicle wells = 0, positive control = 100%; series mostly up to 46.1 µM
# In short: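 Readout is FLuc luminescence from neuronal reporter cells (Parkin promoter, FLuc plus NLuc) after 24 h compound exposure in dose response. Values normalized to neutral DMSO and positive-control compounds.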
# [3] = molecular target: T1, Hexokinase-4 (Homo sapiens) + Glucokinase regulatory protein (Homo sapiens) (UniProt P35557+Q14397); experiment: qHTS assay for inhibitors of recombinant human GCK-GKRP interaction: Diaphorase-coupled assay (AID 743205); details: G6PDH/diaphorase resorufin fluorescence; series mostly up to 57.5 µM
# In short: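 Signal derives from resorufin generated by diaphorase, linked to GCK turnover of glucose (5 mM) and ATP (0.4 mM). Enzyme complex was added after a 20-minute compound preincubation and monitored for 30 minutes.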
# [4] = molecular target: T1, Hexokinase-4 (Homo sapiens) + Glucokinase regulatory protein (Homo sapiens); experiment: qHTS assay for inhibitors of recombinant human GCK-GKRP interaction: ADP-Glo assay (AID 743206); details: ADP-Glo luminescence, 60 min, 0% = vehicle-only wells with enzyme present; series mostly up to 76.9 µM
# In short: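 Pin-transferred compounds meet a 15 nM GST-GCK/15 nM FLAG-GKRP/2 uM S6P mix (dispense concentrations). ATP is then added to 0.4 mM final with 5 mM glucose, and the reaction runs 60 min at room temperature. ADP is quantified luminescently.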
# [5] = molecular target: T1, Hexokinase-4 (Homo sapiens) + Glucokinase regulatory protein (Homo sapiens); experiment: qHTS assay for inhibitors of recombinant human GCK-GKRP interaction: HTRF assay (AID 743207); details: recombinant GCK-GKRP HTRF binding, 60 min; series mostly up to 57.5 µM
# In short: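 Titration screening format: recombinant GST-GCK and FLAG-GKRP at 5 nM, S6P at 2 uM, labelled anti-tag antibodies, 60 min at RT, dual-wavelength HTRF readout.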
# [6] = qHTS Assay for Identifying Gametocytocidal Compounds (AID 743244); further: potency means the concentration at half of the fitted maximal effect;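 on max response: actives lower the fluorescent signal which means gametocytes are killed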; details: P. falciparum 3D7 stage III-V gametocytes, alamarBlue, 72 h; max response: stronger effect = lower value
# In short: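 Viability read-out was resazurin reduction (alamarBlue, 24 h) measured at Ex 525/Em 598 nm. Beforehand, late-stage (III-V) 3D7 P. falciparum gametocytes at 20,000 cells/well were incubated with compound 72 h at 37C under 5% CO2.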
# [7] = qHTS assay for small molecule agonists of the antioxidant response element (ARE) signaling pathway measured by Nrf2-dependant transcriptional activity (AID 720636; active means well fitted curve in the direction sought with a large enough effect in the repeat runs; an effect the other way counts as inactive or inconclusive;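 further: HepG2 cells with an ARE-driven luciferase reporter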); details: ARE-luc HepG2, Nrf2 luciferase reporter, 16 h; series mostly up to 92.4 µM
# In short: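 Reporter gene assay, HepG2 ARE-luc: 16 hr compound, 37 C, 5% CO2; read-out luciferase luminescence.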
# [8] = qHTS assay for small molecule antagonists of the retinoid-related orphan receptor gamma (ROR-gamma) signaling pathway - cell viability counter screen (AID 720652; active means well fitted curve in the direction sought with a large enough effect in the repeat runs; an effect the other way counts as inactive or inconclusive;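 further: compound exposure lasted 16 hr before ATP read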; further: potency means the concentration at half of the fitted maximal effect); details: RORgamma reporter cell line viability counter screen; series mostly up to 92.2 µM
# In short: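 ATP-based viability readout in the ROR-gamma reporter CHO cells after 16 hr compound exposure under doxycycline induction.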
# [9] = qHTS assay for small molecule agonists of the antioxidant response element (ARE) signaling pathway measured by Nrf2-dependant transcriptional activity - cell viability counter screen (AID 720653; active means well fitted curve in the direction sought with a large enough effect in the repeat runs; an effect the other way counts as inactive or inconclusive); details: ARE-bla HepG2 viability, CellTiter-Glo ATP luminescence, 16 h; max response: stronger effect = lower value
# In short: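 ARE-bla HepG2 cells treated with compounds for 16 h at 37C; this counter screen measures viability as intracellular ATP by CellTiter-Glo luminescence after 30 min at room temperature.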
# [10] = qHTS assay for cell viability of HEK293 cells (AID 743288); details: ATP luminescence (CellTiter-Glo), 18 h; max response: stronger effect = lower value; further: nearly all actives have a fitted effect of over 50% in size
# In short: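 HEK293, 18 h, 37 C, ATP luminescence. Cells at 2,000/well were allowed at least 5 h to settle before dosing; CellTiter-Glo developed 30 min at RT.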
# T1 sequence (P35557 whole entry, looked up): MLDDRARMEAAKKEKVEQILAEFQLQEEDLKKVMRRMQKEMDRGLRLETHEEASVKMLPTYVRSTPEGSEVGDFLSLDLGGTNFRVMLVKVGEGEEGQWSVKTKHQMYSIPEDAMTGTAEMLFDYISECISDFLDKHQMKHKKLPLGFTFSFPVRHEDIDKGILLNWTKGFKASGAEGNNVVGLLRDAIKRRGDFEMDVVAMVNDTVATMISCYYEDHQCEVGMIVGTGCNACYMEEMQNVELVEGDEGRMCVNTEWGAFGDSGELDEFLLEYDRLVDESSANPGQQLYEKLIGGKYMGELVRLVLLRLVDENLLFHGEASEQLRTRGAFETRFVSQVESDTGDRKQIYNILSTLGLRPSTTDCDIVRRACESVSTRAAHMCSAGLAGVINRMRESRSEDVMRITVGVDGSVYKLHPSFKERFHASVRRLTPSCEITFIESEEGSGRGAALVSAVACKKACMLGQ
# T1 sequence (Q14397 whole entry, looked up): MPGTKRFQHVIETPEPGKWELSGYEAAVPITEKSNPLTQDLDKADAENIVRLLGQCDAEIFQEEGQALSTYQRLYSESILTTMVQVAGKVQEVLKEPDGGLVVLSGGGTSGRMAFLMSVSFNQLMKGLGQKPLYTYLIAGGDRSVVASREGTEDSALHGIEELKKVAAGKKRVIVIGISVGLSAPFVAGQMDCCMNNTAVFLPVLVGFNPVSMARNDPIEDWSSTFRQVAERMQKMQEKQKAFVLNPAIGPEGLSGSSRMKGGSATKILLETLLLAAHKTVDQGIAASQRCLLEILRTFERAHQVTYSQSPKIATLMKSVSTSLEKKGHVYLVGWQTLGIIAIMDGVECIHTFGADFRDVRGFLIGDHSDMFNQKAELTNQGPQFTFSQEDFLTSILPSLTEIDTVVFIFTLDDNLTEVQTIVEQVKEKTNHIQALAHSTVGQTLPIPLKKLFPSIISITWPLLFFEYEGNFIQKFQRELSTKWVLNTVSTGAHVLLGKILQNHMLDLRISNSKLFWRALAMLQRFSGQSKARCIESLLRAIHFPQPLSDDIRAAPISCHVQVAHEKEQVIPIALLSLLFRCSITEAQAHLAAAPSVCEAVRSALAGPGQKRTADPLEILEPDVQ
structure (smiles),measurement,setting,value
N#C/C(=C/c1ccc(O)c(O)c1)C(N)=S,Potency,[1],inactive
same,outcome,[2],inactive
same,Potency,[3],inactive
same,outcome,[4],inactive
same,outcome,[5],inactive
same,max response,[6],27.1%
CCCN1CC[C@@H]2c3cc(O)ccc3CC[C@@H]21,Potency,[1],inactive
same,outcome,[2],inactive
same,Potency,[3],inactive
same,outcome,[4],inactive
same,outcome,[5],inactive
same,max response,[6],20.4%
Oc1cc(Cl)c(Cl)cc1Cl,Potency,[7],inactive
same,Potency,[8],inactive
same,max response,[9],4.14% and 5.09%
same,max response,[6],4.45%
same,max response,[10],-2.85% and 0.876%
NC(Cc1cc(O)c(O)cc1O)C(=O)O (centres undefined),Potency,[1],inactive
same,outcome,[2],inactive
same,Potency,[3],inactive
same,outcome,[4],inactive
same,max response,[6],2.05%
CCCCCl,Potency,[7],inactive
same,Potency,[8],inactive
same,max response,[9],-3.38%
same,max response,[6],3.57%
same,max response,[10],-0.598%
C=CCN1CC[C@]23c4c5ccc(O)c4O[C@H]2/C(=N/NC(=O)c2ccccc2)CC[C@@]3(O)[C@H]1C5,Potency,[1],inactive
same,outcome,[2],inactive
same,Potency,[3],inactive
same,outcome,[4],inactive
same,outcome,[5],inactive
same,max response,[6],8.77%
OCc1cnc[nH]1,Potency,[1],inactive
same,outcome,[2],inactive
same,Potency,[3],inactive
same,outcome,[4],inactive
same,outcome,[5],inactive
same,max response,[6],26.7%
C[C@]12Cc3cn4c(nc3C=C1CCC1C2CC[C@@]2(C)[C@H]1CC[C@@]2(O)C#N)nc1ccccc14 (some centres undefined),outcome,[2],inactive
same,Potency,[3],inactive
same,outcome,[4],inactive
same,outcome,[5],inactive
CC(=O)c1c(O)c(C)c(O)c(Cc2c(O)c3c(c(C(=O)/C=C/c4ccccc4)c2O)OC(C)(C)C=C3)c1O,Potency,[1],inactive
same,outcome,[2],inactive
same,Potency,[3],inactive
same,outcome,[4],inactive
same,outcome,[5],inactive
same,max response,[6],17.7%
CC(Cc1ccc(OCC(=O)O)cc1)NCC(O)c1cccc(Cl)c1 (centres undefined),Potency,[1],inactive
same,outcome,[2],inactive
same,Potency,[3],inactive
same,outcome,[4],inactive
same,outcome,[5],inactive
same,max response,[6],16.8%
NCCc1ccc(S(=O)(=O)F)cc1,Potency,[1],inactive
same,outcome,[2],inactive
same,Potency,[3],inactive
same,outcome,[4],inactive
same,outcome,[5],inactive
same,max response,[6],22.8%
ClCC1CO1 (centres undefined),Potency,[7],inactive
same,Potency,[8],inactive
same,max response,[9],-2.98%
same,max response,[6],11.4%
same,max response,[10],3.04%
O=C1CCO1,Potency,[7],inactive
same,Potency,[8],inactive
same,max response,[9],5.4%
same,max response,[6],11.4%
same,max response,[10],5.83%
CCCN(CCC)CCc1ccc(O)c(O)c1,Potency,[1],inactive
same,outcome,[2],inactive
same,Potency,[3],inactive
same,outcome,[4],inactive
same,outcome,[5],inactive
same,max response,[6],12.9%
OC1CCCCC1N1CCC(c2ccccc2)CC1 (centres undefined),Potency,[1],inactive
same,outcome,[2],inactive
same,Potency,[3],inactive
same,outcome,[4],inactive
same,outcome,[5],inactive
same,max response,[6],6.56%
S=C=S,Potency,[7],inactive
same,Potency,[8],inactive
same,max response,[9],-6.45%
same,max response,[6],-5.35%
same,max response,[10],-4.58%
C[Se]C[C@H](N)C(=O)O,Potency,[1],inactive
same,outcome,[2],inactive
same,Potency,[3],inactive
same,outcome,[4],inactive
same,outcome,[5],inactive
same,max response,[6],-6.02%
c1ccc2c(c1)[I+]c1ccccc1-2,Potency,[1],inactive
same,outcome,[2],inactive
same,Potency,[3],inactive
same,outcome,[4],inactive
same,outcome,[5],inactive
same,Potency,[6],0.166 µM (active)
C[N+](C)(C)CCOC(=O)CBr,Potency,[1],inactive
same,outcome,[2],inactive
same,Potency,[3],inactive
same,outcome,[4],inactive
same,outcome,[5],inactive
same,max response,[6],20.4%
CC(C)CCON=O,Potency,[7],inactive
same,Potency,[8],inactive
same,max response,[9],1.97%
same,max response,[6],-1.81%
same,max response,[10],-5.29%
O=[N+]([O-])c1ccc(F)c([N+](=O)[O-])c1,Potency,[7],inactive
same,Potency,[8],59.6 µM (active)
same,max response,[9],-6.71%
same,max response,[6],6.65%
CCCCCCCCOC(=O)c1ccccc1C(=O)OCCCCCCCC,Potency,[7],inactive
same,max response,[9],-5.46% and -4.31%
same,max response,[6],-1.95%
same,max response,[10],-2.74% and -18%
ClC(Cl)(Cl)Cl,Potency,[7],inactive
same,Potency,[8],inactive
same,max response,[9],14.9% and -6.99%
same,max response,[10],-6.99% and 5.96%
CCCCNCC(O)c1ccc(O)cc1 (centres undefined),max response,[6],15.5%
C#CCN1CC(=O)N(COC(=O)C2C(C=C(C)C)C2(C)C)C1=O (centres undefined),max response,[9],2.56%
same,max response,[6],21.2%
same,max response,[10],-15.4%
Oc1ccc2c3c1O[C@H]1c4[nH]c5ccccc5c4C[C@@]4(O)C(C2)N(CC2CC2)CCC314 (some centres undefined),Potency,[3],inactive
same,outcome,[5],inactive
C=CCN=C=S,Potency,[7],inactive
same,max response,[9],9.92%
same,max response,[6],-13.2%
same,max response,[10],-7.74%
CC12NC(Cc3ccccc31)c1ccccc12 (centres undefined),Potency,[3],inactive
same,outcome,[4],inactive
same,outcome,[5],inactive
O=CC=O,Potency,[7],inactive
same,Potency,[8],inactive
same,max response,[9],0.354%
same,max response,[10],-6.19%
Clc1ccccc1Cl,Potency,[7],inactive
same,Potency,[8],inactive
same,max response,[9],1.42%
same,max response,[10],2.94%
